# Measurements as given in PubChem BioAssay (NCATS).
# Inconclusive results are not listed. Active and inactive are the calls of the source. Calls come from the whole dose curve; as a rule, active = well fitted cell-killing curve with a large enough effect; inconclusive = small, poorly fitted or top-dose-only effect, or effect the other way; inactive = no such curve, though single readings can be large or run the other way.
# Assay: Viability qHTS for spleen associated tyrosine kinase inhibitor (SYKi) drug resistant MV4-11 cells (AID 1963824); note: nearly all actives have a fitted effect of over 35% in size
# Settings: SYKi-resistant MV4-11 viability, CellTiter-Glo, 72 h; series mostly up to 45 µM
# In short: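 SYK-inhibitor-resistant MV4-11 AML cells were seeded at 500 per well onto compound and cultured 72 hours (37 °C, 5% CO2). CellTiter-Glo was then added, and after 10 min at room temperature, luminescence gave viability.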
# Potency is the fitted concentration of half-maximal effect.
row,SMILES,Potency
1,O=C1N=C(O)S/C1=C\c1ccc2nccnc2c1,13 µM (active)
2,CC1CCCCN1CCCOC(=O)c1ccc(OC2CCCCC2)cc1 (configuration not stated),13.3 µM (active)
3,CN(C)CCN(Cc1ccc(-c2ccc(CNCCc3ccccc3)cc2)cc1)C(=O)CCC1CCCC1,0.92 µM (active)
4,C=C1C(=O)O[C@@H]2[C@H]1CCC(C)=C(CCC(=O)O)[C@@]2(C)O,4.11 µM (active)
5,COc1cc(O)c2c(c1)C1=CC(O)C(O)CC1(C)OC2=O (configuration not stated),inactive
6,CCOC(=O)OCC/C(SC(=O)OCC)=C(\C)N(C=O)Cc1cnc(C)nc1N,inactive
7,C/C=C1\[C@H](O[C@@H]2O[C@H](CO)[C@@H](O)[C@H](O)[C@H]2O)OC=C(C(=O)O)[C@H]1CC(=O)OCCc1ccc(O)cc1,inactive
